Out of some 340,000 compounds screened, about 2,100 (0.62%) were called active.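 The calls were made as follows: active = first-screen hits whose inhibition reached a set limit at any dose in the follow-up dose series; inconclusive = inhibition above the set first-screen limit but never retested; inactive = the rest.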 Only a sample is shown. Potency and affinity values are given separately.
molecular target: Rac GTPase-activating protein 1 (Homo sapiens) (UniProt Q9H0H5); assay: MgcRacGAP GTPase-activating activity inhibitors, confirmation, biochemical, ADP Hunter fluorescence, primary and confirmatory (AID 624330); conditions: MgcRacGAP-stimulated Rac1 GTP hydrolysis, at 30 µM, hits give high values, GST-tagged Rac1 F28L mutant substrate;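 also: fluorescence reports GDP produced by GAP-driven GTP hydrolysis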
Sequence (Q9H0H5 whole entry, looked up): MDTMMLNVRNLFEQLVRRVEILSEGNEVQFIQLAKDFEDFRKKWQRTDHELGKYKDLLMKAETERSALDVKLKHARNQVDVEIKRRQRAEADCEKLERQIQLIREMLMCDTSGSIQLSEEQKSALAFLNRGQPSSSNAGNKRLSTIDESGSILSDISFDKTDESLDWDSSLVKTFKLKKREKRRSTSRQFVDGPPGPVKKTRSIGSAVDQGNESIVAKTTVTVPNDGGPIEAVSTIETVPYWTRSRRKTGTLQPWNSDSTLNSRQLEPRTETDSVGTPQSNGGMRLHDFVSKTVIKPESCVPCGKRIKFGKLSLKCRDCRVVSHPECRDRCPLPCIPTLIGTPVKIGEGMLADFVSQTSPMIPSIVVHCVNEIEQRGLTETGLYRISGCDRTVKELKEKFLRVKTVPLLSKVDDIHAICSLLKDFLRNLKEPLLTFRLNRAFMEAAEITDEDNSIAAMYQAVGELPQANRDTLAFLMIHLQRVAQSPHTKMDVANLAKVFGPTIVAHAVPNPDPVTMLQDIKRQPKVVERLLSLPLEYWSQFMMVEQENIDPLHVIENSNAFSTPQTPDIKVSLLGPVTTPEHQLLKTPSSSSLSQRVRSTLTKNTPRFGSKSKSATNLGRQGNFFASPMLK

inhibition, inactive:
COc1ccc(N2C(S)=C(C#N)C(=O)NC2c2ccco2)cc1 (configuration not stated) 38.5%, N#CC1=C(S)N(c2ccccc2)C(c2ccco2)NC1=O (configuration not stated) 1.78%, N#CC1=C(S)N(c2ccccc2)C(c2ccc(-c3cc(Cl)ccc3Cl)o2)NC1=O (configuration not stated) 19.7%, COc1ccc(C2NC(=O)C(C#N)=C(S)N2c2ccccc2)cc1OC (configuration not stated) 42.4%, Cc1ccc(N2C(S)=C(C#N)C(=O)NC2c2ccco2)cc1 (configuration not stated) 49.9%, N#CC1=C(S)N(c2ccccc2)C(c2ccc(-c3ccc(Cl)c(Cl)c3)o2)NC1=O (configuration not stated) 24.7%, O=C(COC(=O)c1cc(F)c(F)cc1Cl)NC1CCCCCC1 -27.4%, CCN(CC)S(=O)(=O)c1ccc(N2CCN(c3ccccc3O)CC2)nc1 5.53%, Clc1ccc(NCc2nnc3n2CCCCC3)cc1 10.6%, CC(=O)N1CCOc2ccc(S(=O)(=O)Nc3ncccc3C)cc21 4.93%, Cc1ccc(NC(=O)Cc2nc(COC(=O)c3c(F)cccc3Cl)cs2)cc1 2.55%, O=C1c2ccccc2/C(=C\c2ccc(Br)s2)N1c1ccccc1 1.75%, COc1ccc(N2CCN(C(=O)c3cc(=O)[nH]c4ccccc34)CC2)cc1 18.3%, OC(COC(c1ccc(F)cc1)c1ccc(F)cc1)CN1CCCC1 (configuration not stated) 31.4%, COc1ccc(N2CCN(CC(O)COC(c3ccccc3)c3ccccc3)CC2)cc1 (configuration not stated) 8.7%, OC(COC(c1ccc(F)cc1)c1ccc(F)cc1)CN1CCc2ccccc2C1 (configuration not stated) 20.1%, COc1ccc(C(OCC(O)CN2CCC(O)CC2)c2ccc(OC)cc2)cc1 (configuration not stated) 6.25%, CCOC(=O)Cc1csc(NC(=O)c2ccc(C)o2)n1 3.9%, Cc1nc(SCc2ccc([N+](=O)[O-])cc2)nc2ccccc12 8.16%, O=C1CSC(=S)N1c1ccccc1 -7.87%, O=C(COc1ccccc1)NN1C(=O)CSC1=S 6.09%, O=C(Cn1cc([N+](=O)[O-])cn1)NCc1cc2ccccc2[nH]1 8.44%, CCOc1cc(N2CCOCC2)c(OCC)cc1NC(=O)c1ccccc1 27.1%, CCOc1cc(N2CCOCC2)c(OCC)cc1NC(=O)c1ccc(C)cc1 19.8%, CCOc1cc(N2CCOCC2)c(OCC)cc1NC(=O)c1cc(C)cc(C)c1 10.8%, CCOc1cc(N2CCOCC2)c(OCC)cc1NC(=O)Cc1ccccc1 10.9%, CC(C)CN1CC(Br)C(=O)NC1=O (configuration not stated) 4.9%, COc1ccc(CCNC(=S)Nc2ccccc2)cc1 12.5%, COc1ccc(C)cc1NC(=O)C(=O)N/N=C(\C)CC(=O)Nc1cccnc1 -2.35%, N#CCC(=N)N1CCN(c2ccc(F)cc2)CC1 1.28%, CN(C(=O)OC(C)(C)C)[C@H](Cc1ccccc1)C(=O)N[C@H]1CCCCNC1=O 4.78%, CCS(=O)(=O)c1ccc(O)c(NC(=O)/C=C/c2ccccc2)c1 5.42%, Cc1cc(NC(=O)/C=C/c2ccccc2)c(C(C)C)cc1O 12.2%, CCC1(c2ccccc2)NC(=O)N(CC(=O)N(CC(=O)Nc2ccccc2C(F)(F)F)Cc2ccco2)C1=O (configuration not stated) 1.52%, COc1ccc(C)cc1NC(=O)c1cc(S(=O)(=O)N2CCOCC2)cn1C 10.3%, CCOC(=O)C1CCN(C(=O)COC(=O)c2oc3ccccc3c2C)CC1 7.79%, COc1ccc(/C=N/NC(=O)c2ccc(=O)[nH]n2)cc1OC 8.66%, COc1cc(/C=N/NC(=O)c2cccc(C(=O)N/N=C/c3ccc(O)c(OC)c3)n2)ccc1O 9.56%, CCOC(=O)N/N=C/c1ccc(OC)c(O)c1 18.6%, COc1ccc(/C=N/NC(=O)c2cccc(C(=O)N/N=C/c3ccc(OC)c(OC)c3)n2)cc1OC 5.53%, CC(C)NC(=O)c1cc2n(n1)C(C(F)(F)F)CC(c1ccco1)N2 (configuration not stated) 5.2%, C=CCn1c(SCC(=O)NCCOC)nnc1-c1cc2c(s1)CCC(CC)C2 (configuration not stated) 7.45%, O=C1c2cc([N+](=O)[O-])ccc2-c2ncccc21 -4.67%, Cn1c(=O)[nH]c(=O)c2c1nc(Sc1ccccc1)n2CCc1ccccc1 0.88%, CCC(C)(O)c1[nH]c2ccc(C(F)(F)F)cc2c1C (configuration not stated) 5.14%, CNc1cccc2c1C(=O)c1ccccc1C2=O 6.76%, CN1C(=O)c2cccc(NCCCN3C(=O)c4ccccc4C3=O)c2C1=O 10.7%, CN1C(=O)c2cccc(NCCCCCCN3C(=O)c4ccccc4C3=O)c2C1=O 5.81%, OCCNCCO -1.48%, O=C1c2ccccc2C(=O)c2c(NCc3cccnc3)cccc21 1.26%, O=C1c2ccccc2C(=O)c2c(Nc3ccc(CCO)cc3)ccc(O)c21 15.2%, CC(C)Oc1ccc(C(=O)NC2=NCCS2)cc1 6.37%, Cc1cccc(NC(=O)CSc2nnnn2-c2cccnc2)c1 4.2%, Cc1cc(C)c(NC(=O)CN(C)C(=O)CCN2C(=O)C3CCCCC3C2=O)c(C)c1 (configuration not stated) 11.4%, Cn1c(SCC(=O)NCC2CCCO2)nnc1-c1cccc(NC(=O)c2ccccc2F)c1 (configuration not stated) 2.1%, COCCCNC(=O)COc1ccc(S(=O)(=O)Nc2ccccc2)cc1 5.23%, NCC12CC3CC(CC(O)(C3)C1)C2 9.89%, NC(=O)CC12CC3CC(C1)CC(CC(N)=O)(C3)C2 -1.41%, COCC(C)NCc1ccc(C)cc1C (configuration not stated) 16.8%, COCC(C)NCc1cccc2ccccc12 (configuration not stated) 26.8%, CCOc1ccccc1N1CC(C(=O)Nc2cc(Cl)ccc2C)CC1=O (configuration not stated) -1.6%, Cc1ccc(Cl)cc1N1CCN(C(=O)CN(C2CCCCC2)S(C)(=O)=O)CC1 1.2%

Source: PubChem BioAssay AID624330 (Southern Research Specialized Biocontainment Screening …, 2012)
